From PubChem BioAssay (EPA / NIEHS)
Results filed as inconclusive are left out. Active and inactive are the calls of the source. The calls were made as follows, unless noted: active = hit-call score of the fitted dose curve at least 0.9, where 1 is the maximum; inactive = score below 0.9.

System: not listed separately
Assay: ATG_VDRE_CIS: Attagene CIS-FACTORIAL HepG2 Assay for human Vitamin D Receptor Element (VDRE) (AID 2282968)
Details: HepG2 VDRE cis-reporter transcription, actives raise or lower the signal
Summary of the method: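 Transfected HepG2 reporter cells, chemical treatment 24 h. RNA isolated, cDNA amplified with reporter-specific primers, products analysed by capillary electrophoresis. Endpoint fitted in both directions versus DMSO.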

Structure (SMILES) | outcome | AC50
O=C=Nc1cccc2c(N=C=O)cccc12 | inactive | 
CCn1c2ccccc2c2ccccc21 | inactive | 
CO[Si](CCCOCC1CO1)(OC)OC (stereo not drawn) | inactive | 
O=C(O)CCC(F)(F)C(F)(F)C(F)(F)F | inactive | 
O=S(=O)(O)c1ccc(Cl)cc1 | inactive | 
NS(=O)(=O)C(F)(F)C(F)(F)C(F)(F)C(F)(F)C(F)(F)C(F)(F)F |  | 36.4 µM (active)
CCc1cc(Cc2cc(CC)c(N)c(CC)c2)cc(CC)c1N |  | 11.6 µM (active)
C=C(C)CCCC | inactive | 
CCN(CC)c1ccc(C=O)cc1 |  | 163 µM (active)
Cc1ccc(O)cn1 | inactive | 
CC1=CCC2C(=O)OC(=O)C2C1 (stereo not drawn) | inactive | 
C[C@]12CC[C@H]3C(=CCc4cc(O)ccc43)[C@@H]1CCC2=O | inactive | 
CC(C)Nc1ccc(NC(C)C)c2c1C(=O)c1ccccc1C2=O |  | 0.417 µM (active)
Cc1cc(C)c(O)c(C(C)(C)C)c1 |  | 25.9 µM (active)
Cc1cc(=O)[nH]c(C(C)C)n1 | inactive | 
N#CCCOCCC#N | inactive | 
O=C=NCc1cccc(CN=C=O)c1 | inactive | 
CCCCCCCCn1sc(Cl)c(Cl)c1=O | inactive | 
CC(C)(C)c1cc(CCC(=O)OCC(COC(=O)CCc2cc(C(C)(C)C)c(O)c(C(C)(C)C)c2)(COC(=O)CCc2cc(C(C)(C)C)c(O)c(C(C)(C)C)c2)COC(=O)CCc2cc(C(C)(C)C)c(O)c(C(C)(C)C)c2)cc(C(C)(C)C)c1O | inactive | 

Structure (SMILES) | outcome | AC50
Cc1cc(O)c(C(C)(C)C)cc1C(C)(C)C | inactive | 
Cc1ccc(O)c(-n2nc3ccccc3n2)c1 | inactive | 
CCc1ccc(C)nc1 | inactive | 
CC1CCCCC1 | inactive | 
CN(N=O)C(=O)N[C@@H]1[C@@H](O)[C@H](O)[C@@H](CO)O[C@@H]1O | inactive | 
C=CC(=O)OCC(F)(F)C(F)(F)C(F)(F)C(F)(F)C(F)(F)C(F)(F)C(F)(F)C(F)F | inactive | 
Cc1ccc([N+](=O)[O-])c(C)c1 | inactive | 
CCCCC(CC)COC(=O)c1ccc(N(C)C)cc1 (stereo not drawn) | inactive | 
CC1=CCC(=O)O1 | inactive | 
CCCCOC(=O)C(C)O (stereo not drawn) | inactive | 
CCC/C=C/CO | inactive | 
CC(O)C#CC(C)O (stereo not drawn) |  | 39.5 µM (active)
CN1CN(C)CN(C)C1 | inactive | 
O=C(c1ccccc1)c1ccc(Cl)cc1 |  | 47.6 µM (active)
N#Cc1ccccc1O | inactive | 
CC(C)(C)C(=O)C1C(=O)c2ccccc2C1=O |  | 42.2 µM (active)
O=S(=O)(OCC(F)(F)F)C(F)(F)C(F)(F)C(F)(F)C(F)(F)F | inactive | 
OCCCCl | inactive | 

Target: Nuclear receptor subfamily 1 group I member 3 (Homo sapiens) (UniProt Q14994)
Sequence (Q14994 whole entry, looked up): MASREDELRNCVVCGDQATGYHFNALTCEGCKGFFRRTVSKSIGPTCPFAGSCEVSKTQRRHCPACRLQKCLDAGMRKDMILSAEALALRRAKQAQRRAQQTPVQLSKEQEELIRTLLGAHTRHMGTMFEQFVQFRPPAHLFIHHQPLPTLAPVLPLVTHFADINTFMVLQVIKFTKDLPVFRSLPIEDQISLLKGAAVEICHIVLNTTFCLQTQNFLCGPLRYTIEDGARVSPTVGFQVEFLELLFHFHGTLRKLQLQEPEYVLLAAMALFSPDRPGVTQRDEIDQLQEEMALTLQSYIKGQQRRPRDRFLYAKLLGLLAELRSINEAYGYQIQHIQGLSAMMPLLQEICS
Assay: ATG_CAR_TRANS: Attagene TRANS-FACTORIAL HepG2 Assay for human Constitutive Androstane Receptor (CAR) (AID 2282969; active = hit-call score of the fitted dose curve at least 0.9, where 1 is the maximum;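 also: activators raise reporter mRNA above DMSO so AC50 marks induction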)
Details: HepG2 Attagene TRANS-FACTORIAL CAR reporter
Summary of the method: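 Steps: transient transfection of HepG2 with multiple GAL4-UAS reporter units; 24 h compound incubation; RNA isolation, RT-PCR, 6-FAM primer extension, HpaI digest; capillary electrophoresis. Gain-of-signal relative to DMSO negative control.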

Structure (SMILES) | outcome | AC50
O=C=Nc1cccc2c(N=C=O)cccc12 | inactive | 
CCn1c2ccccc2c2ccccc21 | inactive | 
O=C(O)CCC(F)(F)C(F)(F)C(F)(F)F | inactive | 
O=S(=O)(O)c1ccc(Cl)cc1 | inactive | 
NS(=O)(=O)C(F)(F)C(F)(F)C(F)(F)C(F)(F)C(F)(F)C(F)(F)F | inactive | 
CCc1cc(Cc2cc(CC)c(N)c(CC)c2)cc(CC)c1N | inactive | 
C=C(C)CCCC | inactive | 
CCN(CC)c1ccc(C=O)cc1 | inactive | 
Cc1ccc(O)cn1 | inactive | 
CC1=CCC2C(=O)OC(=O)C2C1 (stereo not drawn) | inactive | 
C[C@]12CC[C@H]3C(=CCc4cc(O)ccc43)[C@@H]1CCC2=O | inactive | 
CC(C)Nc1ccc(NC(C)C)c2c1C(=O)c1ccccc1C2=O | inactive | 
Cc1cc(C)c(O)c(C(C)(C)C)c1 | inactive | 
Cc1cc(=O)[nH]c(C(C)C)n1 | inactive | 
N#CCCOCCC#N | inactive | 
O=C=NCc1cccc(CN=C=O)c1 | inactive | 
CCCCCCCCn1sc(Cl)c(Cl)c1=O | inactive | 
CC(C)(C)c1cc(CCC(=O)OCC(COC(=O)CCc2cc(C(C)(C)C)c(O)c(C(C)(C)C)c2)(COC(=O)CCc2cc(C(C)(C)C)c(O)c(C(C)(C)C)c2)COC(=O)CCc2cc(C(C)(C)C)c(O)c(C(C)(C)C)c2)cc(C(C)(C)C)c1O | inactive | 

Structure (SMILES) | outcome | AC50
Cc1cc(O)c(C(C)(C)C)cc1C(C)(C)C | inactive | 
Cc1ccc(O)c(-n2nc3ccccc3n2)c1 | inactive | 
CCc1ccc(C)nc1 | inactive | 
CC1CCCCC1 | inactive | 
CN(N=O)C(=O)N[C@@H]1[C@@H](O)[C@H](O)[C@@H](CO)O[C@@H]1O | inactive | 
C=CC(=O)OCC(F)(F)C(F)(F)C(F)(F)C(F)(F)C(F)(F)C(F)(F)C(F)(F)C(F)F | inactive | 
Cc1ccc([N+](=O)[O-])c(C)c1 | inactive | 
CCCCC(CC)COC(=O)c1ccc(N(C)C)cc1 (stereo not drawn) | inactive | 
CC1=CCC(=O)O1 | inactive | 
CCCCOC(=O)C(C)O (stereo not drawn) | inactive | 
CCC/C=C/CO | inactive | 
CC(O)C#CC(C)O (stereo not drawn) |  | 99.5 µM (active)
CN1CN(C)CN(C)C1 | inactive | 
O=C(c1ccccc1)c1ccc(Cl)cc1 | inactive | 
N#Cc1ccccc1O | inactive | 
CC(C)(C)C(=O)C1C(=O)c2ccccc2C1=O | inactive | 
O=S(=O)(OCC(F)(F)F)C(F)(F)C(F)(F)C(F)(F)C(F)(F)F | inactive | 
OCCCCl | inactive | 
